# Assay results reported in PubChem BioAssay (Tox21).
# Records with an inconclusive call do not appear. Where a call stands in place of a potency, no number is given. Calls of active or inactive are those of the source. The call rests on the fitted dose curve; in most records, active means well fitted activation curve with a large enough effect in the repeat runs; inconclusive means weak or mixed curves; inactive means no such curve, though single readings can be large or run the other way.
# Experiment: qHTS assay to identify small molecule agonists of the estrogen related receptor (ERR) signaling pathway (AID 1224820)
# Settings: ERR reporter cell line, luciferase agonist mode; series mostly up to 46.1 µM
# Description: National Center for Advancing Translational Sciences [NCATS]
# NIH Chemical Genomics Center [NCGC]
# U.S. Environmental Protection Agency [EPA]
# National Institutes of Environmental Health Sciences [NIEHS]
# National Toxicology Program [NTP]
# Estrogen related receptors (ERRs), the first orphan nuclear receptors discovered, play an important role in the control of cellular energy metabolism. ERRs are required for high-energy production in response to the environmental challenges. ERR-alpha was also identified as an adverse marker for breast cancer progression; ERR-alpha-positive tumors have a poor prognosis. To screen and to identify environmental compounds that perturb the ERR signaling pathways could provide valuable information for potential therapeutic or preventive measures in the treatment of metabolic disease. For identifying ERR agonists, ERR cell line (provided by NTP) has been used to screen LOPAC library.
# The ERR cells were dispensed at 2,000 cells/5 ul/well in 1536-well white plates using a Multidrop dispenser. After the assay plates were incubated at a 37 C/5% CO2 incubator for 6 hours, 23 nL of compounds dissolved in DMSO, positive and negative controls or DMSO only was transferred to the assay plate by a pin tool. The plates were incubated at 37 C for 18 hours. 4 ul/well of One-Glo reagent was added into the assay plates using a Flying Reagent Dispenser. After 30 min incubation at room temperature, the luminescence intensity in the plates was measured using a ViewLux plate reader.
# Potency means the concentration at half of the fitted maximal effect.
row,Structure (SMILES),Potency
1,CCN1/C(=C/C(C)=O)Sc2ccc(OC)cc21,inactive
2,Nc1c(S(=O)(=O)O)cc(Nc2ccc(Nc3nc(Cl)nc(Nc4ccc(S(=O)(=O)O)cc4)n3)c(S(=O)(=O)O)c2)c2c1C(=O)c1ccccc1C2=O,inactive
3,O=C(N[C@@H](Cc1ccccc1)C(=O)CCl)OCc1ccccc1,inactive
4,O=c1[nH]c2cc(C(F)(F)F)ccc2n1-c1cc(C(F)(F)F)ccc1O,inactive
5,C=CCNc1ncnc2ccc(Br)cc12,inactive
6,COc1ccccc1N1CCN(CCCCNC(=O)c2ccc3ccccc3c2)CC1,inactive
7,NC(=O)c1cc[n+](CC2=C(C(=O)O)N3C(=O)[C@@H](NC(=O)[C@@H](c4ccccc4)S(=O)(=O)[O-])[C@H]3SC2)cc1,inactive
8,COC1=C(OC)C(=O)c2ccccc2C1=O,inactive
9,Clc1ccc2c(N3CCN(CCCN4CCN(c5ccnc6cc(Cl)ccc56)CC4)CC3)ccnc2c1,inactive
10,CN[C@H](CC(C)C)C(=O)N[C@H]1C(=O)N[C@@H](CC(N)=O)C(=O)N[C@H]2C(=O)N[C@H]3C(=O)N[C@H](C(=O)N[C@H](C(=O)O)c4cc(O)cc(O)c4-c4cc3ccc4O)[C@H](O)c3ccc(c(Cl)c3)Oc3cc2cc(c3O[C@@H]2O[C@H](CO)[C@@H](O)[C@H](O)[C@H]2O[C@H]2C[C@](C)(N)[C@H](O)[C@H](C)O2)Oc2ccc(cc2Cl)[C@H]1O,inactive
11,CC1CCN(CC[C@H]2CCCN2S(=O)(=O)c2cccc(O)c2)CC1,inactive
12,Nc1ccc(CCNc2ncnc3c2ncn3C2OC(CO)C(O)C2O)cc1 (stereo not given),inactive
13,C[N+](C)(C)CCOP(=O)(O)OP(=O)([O-])OC[C@H]1O[C@@H](n2ccc(N)nc2=O)[C@H](O)C1O (stereo not given in full),inactive
14,OCC1O[C@H]([S-])C(O)[C@@H](O)[C@@H]1O.[Au+] (stereo not given in full),inactive
15,CC(C)NC[C@H](O)c1ccc(O)c(O)c1,inactive
16,C=CCn1c(=O)c2c(nc(-c3ccc(S(=O)(=O)O)cc3)n2C)n(C)c1=O,inactive
17,C=CCN1CCc2cc(O)c(O)cc2C(c2ccccc2)C1 (stereo not given),inactive
18,CC(=O)/C(C)=N/O,inactive
19,Oc1cc(O)cc(/C=C/c2ccc(O)c(O)c2)c1,8.41 µM (active)
20,Nc1nc(Nc2ccccc2)nc2c1ncn2[C@@H]1O[C@H](CO)C(O)[C@H]1O (stereo not given in full),inactive

row,Structure (SMILES),Potency
1,OCC1NCC(O)C(O)C1O (stereo not given),inactive
2,Cc1cc(NC(=O)Nc2ccc3c(ccn3C)c2)sn1,10.2 µM (active)
3,O=c1[nH]c2cc(Cl)ccc2c(O)c1-c1ccc(Oc2ccccc2)cc1,inactive
4,CN1C2CCC1CC(OC(=O)C(O)c1ccccc1)C2 (stereo not given),inactive
5,Cc1ccc([N+](=O)[O-])cc1S(=O)(=O)N(C)C,inactive
6,CC(C)NC[C@@H](O)c1ccc(O)c(O)c1,inactive
7,NC(N)=NCc1cccc(I)c1,inactive
8,CN1CCc2cccc3c2C1Cc1ccc(O)c(O)c1-3 (stereo not given),inactive
9,Oc1cc2c(cc1O)C(c1ccccc1)CNCC2 (stereo not given),inactive
10,O=C(O)CNC(=O)C(CS)Cc1ccccc1 (stereo not given),inactive
11,CCCCN(CC)c1nc(C)nc2c1c(C)cn2-c1c(C)cc(C)cc1C,inactive
12,COc1cc(OC)c(/C=C2/C(=O)Nc3ccccc32)c(OC)c1,inactive
13,CN(C)S(=O)(=O)c1ccc2c(c1)/C(=C/c1cc3c([nH]1)CCCC3)C(=O)N2,inactive
14,Cc1ccc2c(c1)C(N1CCN(C)CC1)=Nc1cccnc1N2,inactive
15,Cn1ncc(S(=O)(=O)Cc2ccccc2)c(Br)c1=O,inactive
16,N#C/C(=C\c1ccc(O)c(O)c1)C(=O)NCCCNC(=O)/C(C#N)=C/c1ccc(O)c(O)c1,inactive
17,NC(N)=NCCCCN=C(N)N,inactive
18,O=C1NC(=O)c2c1c(-c1ccccc1)cc1[nH]c3ccc(O)cc3c21,inactive
19,CO/N=C(\C(=O)N[C@@H]1C(=O)N2C(C(=O)O)=C(CSc3nc(=O)c(O)nn3C)CSC12)c1csc(N)n1 (stereo not given in full),inactive
20,Nc1cc(Cl)c(NC2=NCCN2)c(Cl)c1,inactive
